# Measurements taken from PubChem BioAssay AID651636 (Sanford-Burnham Center for Chemical Genomics, 2012).
# Screen size: about 360,000 compounds; about 3,000 (0.83%) were called active. Many of the other results were omitted from the sample, so actives are more common in it than they were. Unmarked numbers belong to inactive results. No stated cut-off is given here; in the data, active means inhibition above about 38%; inactive means the rest.
# Target: G-protein coupled receptor 183 (Homo sapiens) (UniProt P32249)
# Sequence (P32249 whole entry, looked up, the tested form may be a part): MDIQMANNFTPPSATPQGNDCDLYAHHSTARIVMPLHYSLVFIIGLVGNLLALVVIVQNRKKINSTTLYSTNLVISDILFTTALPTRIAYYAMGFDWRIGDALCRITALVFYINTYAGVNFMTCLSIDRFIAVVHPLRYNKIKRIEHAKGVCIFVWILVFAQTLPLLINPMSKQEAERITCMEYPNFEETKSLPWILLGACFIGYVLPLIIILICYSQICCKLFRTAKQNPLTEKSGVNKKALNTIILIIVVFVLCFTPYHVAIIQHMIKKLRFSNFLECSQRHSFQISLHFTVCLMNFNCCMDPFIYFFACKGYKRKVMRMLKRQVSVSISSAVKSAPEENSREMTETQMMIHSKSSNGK
# Experiment: blockers of oxysterol-driven EBI2 arrestin signaling – cell-based, luminescence, 7a,25-OHC stimulation, uHTS, primary screen (AID 651636);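 further: enzyme fragment complementation signal reports receptor beta-arrestin coupling in cells; 0% = agonist plus DMSO wells and 100% = wells without agonist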
# Conditions: EBI2 beta-arrestin recruitment, 7a,25-OHC stimulated, at 5 µM, hits give high values
row,SMILES,inhibition
1,COc1ccc(-c2cc(C3CCN(c4ncccc4[N+](=O)[O-])CC3)[nH]n2)cc1,37.5% (active)
2,O=C(CSc1nnnn1C1CCCC1)Nc1ccc2c(c1)OCCO2,0.834%
3,O=C(NCCC1CCCCN1S(=O)(=O)c1ccc(Cl)cc1)C(=O)NCc1ccco1 (stereo not given),2.6%
4,Cc1cc(Cl)c2oc(C(=O)NC(C)c3ccncn3)c(C)c2c1 (stereo not given),-2.48%
5,O=C(COc1ccc2c(c1)CCC2)N1CCN(c2ccc(F)cc2)CC1,44.5% (active)
6,O=C(O)C1C2C=CC(C2)C1C(=O)NCc1ccccc1 (stereo not given),-5.43%
7,COC(=O)c1ccc(/C=N/N2C(C)CCCC2C)cc1 (stereo not given),-2.67%
8,CCCn1nc(NC(=O)C(C)C)c2cc3cc(OC)ccc3nc21,16.4%
9,C=CCOc1ccc(/C=C/C(=O)OCC(=O)NC(C)c2ccc(F)cc2)cc1 (stereo not given),29.1%
10,O=C(NCc1ccccc1)C1CCCN(S(=O)(=O)c2cccs2)C1 (stereo not given),-3.94%
11,Cc1cc(Cl)c2oc(C(=O)N(C)C(C)c3ccccn3)c(C)c2c1 (stereo not given),4.48%
12,Cc1ccc(-c2nn(-c3ccccc3)cc2C(=O)Nc2cccc(S(=O)(=O)N3CCOCC3)c2)cc1,27.6%
13,ONC(=Nc1ccc(Cl)cc1)c1ccccc1Cl,-0.13%
14,CCC1CO/C(=C(\C(=C(Cl)Cl)N2CCOCC2)[N+](=O)[O-])N1 (stereo not given),-3.56%
15,Cc1ccc(CN2CC(C(=O)N3CCN(S(=O)(=O)c4ccccc4)CC3)CC2=O)cc1 (stereo not given),3.15%
16,O=C(NNC(=S)Nc1ccc(F)cc1)[C@H]1C[C@@H]1c1ccccc1,-13.1%
17,CC(=O)c1cc(-c2ccccc2)n(CCC(=O)NC2CCCCCC2)c1C,-14.6%
18,c1ccc(-c2cnc(CN3CCN(c4ccccc4)CC3)o2)cc1,3.15%
19,COc1ccc([C@H]2CC(=O)C=C(/C=C/c3ccc(Cl)cc3)C2)cc1,44.1% (active)
20,CN(CC(=O)Nc1ccc(OC(F)F)cc1)S(=O)(=O)/C=C/c1ccccc1,1.52%
21,O=C(/C=C/c1ccc(Cl)cc1)N1CCN(c2ccccc2[N+](=O)[O-])CC1,93.1% (active)
22,O=C1C=C(c2cccc(Cl)c2)C[C@@H](c2ccc(F)cc2)C1,22.1%
23,CCN(C(=O)CSc1ncnc2sccc12)c1c(N)n(Cc2ccccc2)c(=O)[nH]c1=O,-7.44%
24,CC1CCc2sc3nc(N4CCN(CCO)CC4)n4ncnc4c3c2C1 (stereo not given),61.6% (active)
25,CCCCCCCCN1C(=O)[C@H](CC(=O)NCC23CC4CC(CC(C4)C2)C3)C[C@@]2(C(=O)OC)CCCCC=C12,8.12%
26,CC(=O)NC1=NN(C(C)=O)C(C)(CCS(=O)(=O)c2ccc(Cl)c(Cl)c2)S1 (stereo not given),-4.01%
27,Cc1c(C(=O)N2CCN(c3ccc(F)cc3)CC2)oc2c1C(=O)CCC2,-8.48%
28,OCCC#Cc1ccc(N2C(c3ccsc3)=Cc3ccc(F)cc3C2c2c[nH]c3ccccc23)cc1 (stereo not given),10.6%

row,SMILES,inhibition
1,CC1(C)OC(=O)C2=C(C[C@@H](C3CCCC3)O[C@@H]2c2ccc(Cl)cc2)O1,-3.37%
2,COc1ccc(-c2c(-c3ccc(OC)cc3O)nc(C)nc2C(F)(F)F)cc1,14.5%
3,CCc1nc2c(OCc3ccc(Cl)cc3Cl)cccn2c1N(C)C(=O)C(C)C,36.4%
4,Cc1c(NC(=O)C(C)OC(=O)c2cc3c4ccccc4n(C)c3s2)c(=O)n(-c2ccccc2)n1C (stereo not given),-12.7%
5,Fc1ccc(N2CCN(Cc3cnc(Oc4ccc(Br)cc4)s3)CC2)cc1,46.4% (active)
6,CC(=O)c1nn(-c2ccc(C)cc2)cc1C(=O)c1cccc(Br)c1,46.1% (active)
7,Cc1ccc(S(=O)(=O)N2CCN(C(=O)COC(=O)c3c(C)cc(C)cc3C)CC2)c(C)c1,3.87%
8,FC(F)(F)c1cccc(-c2nc3ccccc3n2C(c2ccccc2)c2nc3ccccc3[nH]2)c1 (stereo not given),8.62%
9,COc1ccc(/C=C(/NC(=O)c2ccccc2)C(=O)Nc2cccc(C(=O)O)c2)cc1,-12.6%
10,CCCNC(=O)C1(C)CCN(C(=O)c2ccc(F)cc2Cl)C1 (stereo not given),-4.71%
11,COc1ccc(Sc2ccc(NC(=O)c3cccc(Cl)c3)cc2C#N)cc1,19.1%
12,COc1ccc([C@H]2CC(=O)C=C(/C=C/c3ccccc3)C2)cc1,34.9%
13,Cc1nc2ccc(S(=O)(=O)NCC(=O)O)cc2s1,-11.4%
14,Cc1c(NC(=O)CN2C(=O)C(=O)N(Cc3ccccc3)C2=O)c(=O)n(-c2ccccc2)n1C,0.531%
15,O=C(NCCc1ccccc1Cl)C1CCC(=O)N(CCCc2ccccc2)C1 (stereo not given),8.34%
16,CCOc1ccc(C(C)=O)cc1COC(=O)CNC(=O)c1cccs1,4.34%
17,CC1Oc2ccccc2N(Cc2cccnc2)C1=O (stereo not given),2.36%
18,CC(NC(=O)C1CCCN(S(=O)(=O)c2ccc(-n3cnnn3)cc2)C1)c1ccc(F)cc1 (stereo not given),-4.68%
19,COc1ccc(NC(=O)N2CCC(Cc3ccccc3)CC2)cc1,65.5% (active)
20,Cc1c(Br)ccc(NC(=O)COc2ccccc2C(N)=O)c1C,-2.44%
21,CC1(C(=O)Nc2ccc3c(c2)OCCO3)CCN1C(=O)Cc1cc(F)ccc1F (stereo not given),-9.9%
22,O=S(=O)(Nc1cccc(-n2cnnn2)c1)c1cnc(Cl)c(Cl)c1,-8.42%
23,COCCNC(=S)c1ccc(OC)cc1,-12.7%
24,CC(C)c1ccc(N2CC(C(=O)Nc3nccs3)CC2=O)cc1 (stereo not given),5.79%
25,COc1ccccc1N1CCN(C(=O)c2cc(-c3ccc(Br)cc3)on2)CC1,50% (active)
26,Cc1cc(F)ccc1NC(=S)NCCc1ccccc1,1.81%
27,CN(O)C(=S)c1ccccc1,43% (active)
